Results: PubChem BioAssay AID1159580 (chemical genetic matrix, 2015)
“And” between values parts separate entries of the source, which are not always exact repeats. Equal values may be shown once. In all, about 5,500 compounds went through this assay and about 2,000 (36%) were called active. About 18% were inconclusive and are not listed. Cut-off read from the data, not from the text of the source: active = normalized growth mostly below about 0.91 (no sharp cut-off); inconclusive = no clear call, values can overlap the other calls; inactive = mostly above about 0.92. The list shows a part of the results.

Test: chemical genetic growth profiling, strain panel (AID 1159580);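 note: tested at 20 µM; growth read once vehicle control cultures reached saturation at 30 °C; 1 = growth at the plate median or of vehicle wells; lower values mean less growth of the strain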
Details: S. cerevisiae deletion strains, growth OD

Measured: normalized growth

CCC(=O)O[C@]1(C(=O)CCl)[C@@H](C)CC2C3CCC4=CC(=O)C=C[C@]4(C)[C@@]3(F)[C@@H](O)C[C@@]21C (stereo not given in full)
inactive: locus YAL013W, strain DEP1, stronger effect = lower value 0.976 | locus YAL021C, strain ccr4, stronger effect = lower value 1.02 | locus YAL026C, strain drs2, stronger effect = lower value 1.02 | locus YAL030W, strain snc1, stronger effect = lower value 1.02 | locus YBL061C, strain skt5, stronger effect = lower value 1.03 | locus YBR009C, strain hhf1, stronger effect = lower value 1.01 | locus YBR021W, strain FUR4, stronger effect = lower value 0.968 | locus YBR023C, strain chs3, stronger effect = lower value 1.02 | locus YBR171W, strain sec66, stronger effect = lower value 1.03 | locus YBR229C, strain ROT2, stronger effect = lower value 0.986 | locus YBR231C, strain swc5, stronger effect = lower value 1.02 | locus YBR279W, strain paf1, stronger effect = lower value 1 | locus YCL011C, strain gbp2, stronger effect = lower value 1.02 | locus YCL016C, strain dcc1, stronger effect = lower value 1.02 | locus YCL029C, strain bik1, stronger effect = lower value 0.96 | locus YCL061C, strain MRC1, stronger effect = lower value 1.03 | locus YCL069W, strain vba3, stronger effect = lower value 1.02 | locus YCR088W, strain abp1, stronger effect = lower value 1.02 | locus YDL005C, strain med2, stronger effect = lower value 1.03 | locus YDL035C, strain GPR1, stronger effect = lower value 0.958 | locus YDL040C, strain nat1, stronger effect = lower value 1.03 | locus YDL074C, strain BRE1, stronger effect = lower value 0.975 | locus YDL101C, strain DUN1, stronger effect = lower value 0.989 | locus YDL134C, strain PPH21, stronger effect = lower value 0.981 | locus YDL185W, strain tfp1, stronger effect = lower value 0.949 | locus YDL192W, strain arf1, stronger effect = lower value 0.982 | locus YDR001C, strain nth1, stronger effect = lower value 1.02 | locus YDR069C, strain doa4, stronger effect = lower value 1.03 | locus YDR101C, strain arx1, stronger effect = lower value 1.01 | locus YDR137W, strain rgp1, stronger effect = lower value 0.99 | locus YDR150W, strain NUM1, stronger effect = lower value 0.975 | locus YDR159W, strain sac3, stronger effect = lower value 1.02 | locus YDR162C, strain NBP2, stronger effect = lower value 0.953 | locus YDR195W, strain ref2 1.02 | locus YDR297W, strain sur2, stronger effect = lower value 1.01 | locus YDR318W, strain mcm21, stronger effect = lower value 0.988 | locus YDR334W, strain swr1, stronger effect = lower value 1.01 | locus YDR335W, strain msn5, stronger effect = lower value 1.02 | locus YDR388W, stronger effect = lower value 0.987 | locus YDR392W, strain spt3, stronger effect = lower value 1.03 | locus YDR502C, strain sam2, stronger effect = lower value 0.963 | locus YEL003W, strain gim4, stronger effect = lower value 1.01 | locus YEL037C, strain rad23, stronger effect = lower value 1.02 | locus YEL061C, strain CIN8 (second series), stronger effect = lower value 1.02 | locus YEL061C, strain CIN8, stronger effect = lower value 0.985 | locus YER015W, strain faa2, stronger effect = lower value 1.01 | locus YER016W, strain bim1, stronger effect = lower value 1.01 | locus YER110C, stronger effect = lower value 0.971 | locus YER111C, strain swi4, stronger effect = lower value 1.02 | locus YER155C, strain BEM2 (second series), stronger effect = lower value 1.07 | locus YER155C, strain BEM2, stronger effect = lower value 0.987 | locus YER167W, strain BCK2, stronger effect = lower value 0.986 | locus YFR010W, strain ubp6, stronger effect = lower value 1.02 | locus YGL078C, strain dbp3, stronger effect = lower value 0.978 | locus YGL086W, strain mad1, stronger effect = lower value 0.973 | locus YGL167C, strain pmr1, stronger effect = lower value 1.03 | locus YGL173C, strain kem1, stronger effect = lower value 1.05 | locus YGL227W, strain vid30, stronger effect = lower value 1.04 | locus YGL240W, strain doc1, stronger effect = lower value 1.02 | locus YGL248W, strain PDE1, stronger effect = lower value 1.02 | locus YGL253W, strain hxk2, stronger effect = lower value 1 | locus YGR078C, strain PAC10, stronger effect = lower value 0.999 | locus YGR135W, strain pre9, stronger effect = lower value 0.974 | locus YGR229C, strain SMI1, stronger effect = lower value 0.971 | locus YGR252W, strain gcn5, stronger effect = lower value 1.04 | locus YHR013C, strain ard1, stronger effect = lower value 1.03 | locus YHR027C, strain rpn1, stronger effect = lower value 1.01 | locus YHR030C, strain SLT2, stronger effect = lower value 0.974 and 0.963 | locus YHR079C, strain IRE1 (second series), stronger effect = lower value 0.98 | locus YHR079C, strain IRE1, stronger effect = lower value 0.957 | locus YHR094C, strain hxt1, stronger effect = lower value 0.972 | locus YHR129C, strain ARP1, stronger effect = lower value 0.993 | locus YHR142W, strain chs7, stronger effect = lower value 1.01 | locus YHR200W, strain rpn10, stronger effect = lower value 0.977 | locus YIL066C, strain RNR3, stronger effect = lower value 0.985 | locus YIL073C, strain SPO22, stronger effect = lower value 0.876 | locus YIL125W, strain kgd1, stronger effect = lower value 0.985 | locus YIR030C, strain dcg1, stronger effect = lower value 0.985 | locus YJL092W, strain hpr5, stronger effect = lower value 1.02 | locus YJL095W, strain BCK1 (second series), stronger effect = lower value 1.03 | locus YJL095W, strain BCK1, stronger effect = lower value 1.05 and 0.971 | locus YJL115W, strain asf1, stronger effect = lower value 1.04 | locus YJL129C, strain trk1, stronger effect = lower value 1.01 | locus YJL134W, strain LCB3, stronger effect = lower value 0.981 | locus YJL154C, strain vps35, stronger effect = lower value 1.01 | locus YJL164C, strain tpk1, stronger effect = lower value 1.03 | locus YJL166W, strain qcr8, stronger effect = lower value 1.03 | locus YJL168C, strain set2, stronger effect = lower value 1 | locus YJL187C, strain SWE1 (second series), stronger effect = lower value 1 | locus YJL187C, strain SWE1, stronger effect = lower value 1.02
